In PubChem BioAssay (NCATS):
Unmarked numbers belong to inactive results. Inconclusive results are not listed. Entries that show only a call come without a potency. Calls of active or inactive are those of the source. Unless noted, calls follow the shape of the dose curve; as a rule, active = well fitted curve in the direction sought with a large enough effect; inconclusive = small, poorly fitted or top-dose-only effect, or another doubt; inactive = no such curve, though single readings can be large; an effect the other way counts as inactive or inconclusive.

Assays:
[1] = Primary qHTS for inhibitors of nuclear receptor binding SET domain protein 2 (NSD2) in an RCH-ACV wild type WT cells (2C) (AID 1645877); also: nearly all actives have a fitted effect of over 70% in size; also: potency is read from the fitted curve at half-maximal effect
[2] = biological target: Lysosomal acid glucosylceramidase (Homo sapiens) (UniProt P04062); assay: Glucocerebrosidase-p2 (AID 348; in the data active = potency below about 10 µM; also: potency is read from the fitted curve at half-maximal effect); conditions: purified GBA, blue fluorogenic substrate, 40 min
Lysosomal acid glucosylceramidase (Homo sapiens), sequence (P04062 whole entry, looked up): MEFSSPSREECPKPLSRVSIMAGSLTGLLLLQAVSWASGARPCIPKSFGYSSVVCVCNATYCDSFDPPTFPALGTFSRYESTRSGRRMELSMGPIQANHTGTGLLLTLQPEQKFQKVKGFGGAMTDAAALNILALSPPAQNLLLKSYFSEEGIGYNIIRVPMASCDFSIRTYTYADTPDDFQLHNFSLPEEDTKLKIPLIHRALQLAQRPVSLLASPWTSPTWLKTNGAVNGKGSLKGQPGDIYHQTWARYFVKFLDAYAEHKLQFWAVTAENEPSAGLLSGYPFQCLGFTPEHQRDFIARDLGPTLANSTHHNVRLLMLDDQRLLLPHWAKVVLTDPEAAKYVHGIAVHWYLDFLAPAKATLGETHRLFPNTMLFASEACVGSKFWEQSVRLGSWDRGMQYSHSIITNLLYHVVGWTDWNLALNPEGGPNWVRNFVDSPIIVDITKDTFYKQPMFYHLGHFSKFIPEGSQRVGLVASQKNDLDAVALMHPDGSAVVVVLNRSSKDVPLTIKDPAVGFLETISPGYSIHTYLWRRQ
Method in brief: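 Normal human glucocerebrosidase (0.2 nM) with blue fluorogenic substrate (80 uM final) in citrate/phosphate pH 5.9 with 10mM sodium taurocholate, 0.01% tween-20; 40 min RT, NaOH/glycine stop; fluorescence Ex 365/Em 440; AC50 from a titration from 0.6 nM upwards.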

[3] = AP1 Signaling Pathway (AID 357; active = well fitted curve in either direction with a large enough effect, not every such curve was filed as active;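 also: ME-180 reporter cells stimulated with EGF at its EC50 level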); conditions: ME-180 AP-1-bla reporter, EGF-induced, beta-lactamase ratio, 5 h; at 7.69 µM (top of the series) unless noted
Method in brief: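 Titration-series screen for positive or negative modulators of EC50 EGF-induced signaling in ME-180 cells carrying an AP-1-driven beta-lactamase reporter. After 5 hours at 37 degrees Celsius, CCF4 460nm/530nm emission ratio gave %Activity; AC50 values derived.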

[4] = Stat Signaling Pathway (AID 446; active = well fitted curve in either direction with a large enough effect, not every such curve was filed as active;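 also: ME-180 cervical cancer cells given 40 pM IL-6 alongside compound; SIE-controlled beta-lactamase reporter measured as 460/530 nm FRET emission ratio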); conditions: ME-180 (cervical carcinoma) SIE beta-lactamase reporter, IL-6 stimulated, 5 h; at 7.69 µM (top of the series) unless noted
Method in brief: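 Compound effects on IL-6-induced STAT reporter activity were measured in ME-180 cells. After overnight culture, cells were co-treated with 40 pM IL-6 for 5 hrs before beta-lactamase substrate loading at room temperature.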

[5] = biological target: Glucocorticoid receptor (Homo sapiens) (UniProt P04150); assay: GR-GFP Redistribution (AID 450;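 active = compounds whose dose series gives a full or clear partial fitted curve of increased nuclear translocation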; also: potency is read from the fitted curve at half-maximal effect); conditions: U2OS GR-GFP nuclear translocation, laser cytometry, 2 h
Glucocorticoid receptor (Homo sapiens), sequence (P04150 whole entry, looked up, the tested form may be a part): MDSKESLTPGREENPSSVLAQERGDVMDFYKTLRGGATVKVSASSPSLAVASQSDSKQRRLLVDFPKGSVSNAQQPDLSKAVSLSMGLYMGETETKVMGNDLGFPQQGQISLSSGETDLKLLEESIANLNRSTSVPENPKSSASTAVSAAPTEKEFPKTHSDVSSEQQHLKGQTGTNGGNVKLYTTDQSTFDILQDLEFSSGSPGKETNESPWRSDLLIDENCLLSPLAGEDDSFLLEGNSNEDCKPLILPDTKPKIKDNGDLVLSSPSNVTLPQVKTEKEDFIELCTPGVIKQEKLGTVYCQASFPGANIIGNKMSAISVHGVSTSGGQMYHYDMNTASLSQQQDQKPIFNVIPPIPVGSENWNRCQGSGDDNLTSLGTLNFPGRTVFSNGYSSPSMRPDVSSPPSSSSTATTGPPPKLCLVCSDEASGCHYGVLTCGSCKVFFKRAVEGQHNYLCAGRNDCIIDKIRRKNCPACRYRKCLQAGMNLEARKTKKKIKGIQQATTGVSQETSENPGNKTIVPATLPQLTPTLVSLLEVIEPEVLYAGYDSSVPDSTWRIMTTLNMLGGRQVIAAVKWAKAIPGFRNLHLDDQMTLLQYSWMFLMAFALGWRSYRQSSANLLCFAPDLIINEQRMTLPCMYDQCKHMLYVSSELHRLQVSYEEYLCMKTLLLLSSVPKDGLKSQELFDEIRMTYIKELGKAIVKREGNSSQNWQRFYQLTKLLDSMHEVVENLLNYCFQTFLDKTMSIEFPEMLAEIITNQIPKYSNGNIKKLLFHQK

[6] = biological target: Glucocorticoid receptor (Homo sapiens) (UniProt P04150); assay: GR-EFC Redistribution (AID 451; calls by dose curve; also: potency is read from the fitted curve at half-maximal effect); conditions: CHO-K1 GR-EFC translocation, beta-gal luminescence, 2 h
Method in brief: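 CHO-K1 cells stably expressing nuclear-localized β-gal enzyme acceptor and GR fused C-terminally to the enzyme donor fragment; ligand-driven nuclear translocation restores β-gal by complementation. Compounds titrated up to 46 uM final, 2 h at 37 °C; luminescence read.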

[7] = biological target: Mitogen-activated protein kinase 10 (Mus musculus) (UniProt Q61831); assay: JNK3 AlphaScreen Assay (AID 530; active = well fitted curve in either direction with a large enough effect, not every such curve was filed as active;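 also: kinase came from lysate of stimulated human HepG2 cells; signal reports phosphorylation of biotinylated GST-cJun 1-79 at Ser73 with 10 µM ATP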)
Method in brief: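 Biotinylated GST-cJun(1-79) served as substrate for JNK3 in HepG2 lysates stimulated with IL-1beta and TNF-alpha. ATP was 10 uM final, pH 7.6. Ser73 phosphorylation was quantified by AlphaScreen (680 nm excitation).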

[8] = biological target: Endonuclease 4 (Escherichia coli (strain K12)) (UniProt P0A6C1); assay: Counterscreen for APE1 Inhibitors: qHTS Validation Assay for Inhibitors of Endonuclease IV (AID 1708)
Method in brief: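 Measured as reaction progress, the fluorescence gain between first and third kinetic reads after adding 50 nM TAMRA/BHQ-2 THF duplex to 2 nM enzyme preincubated 15 min with compound; 2 mM MgCl2, pH 7.5.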

[9] = qHTS for differential inhibitors of proliferation of Plasmodium falciparum line GB4 (AID 1816); conditions: Potency: Plasmodium falciparum GB4 proliferation inhibition;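 also: parasite growth measured after 72 h incubation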
[10] = qHTS for differential inhibitors of proliferation of Plasmodium falciparum line 3D7 (AID 1876);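 also: parasite growth measured after three days of culture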
[11] = qHTS for differential inhibitors of proliferation of Plasmodium falciparum line W2 (AID 1883); conditions: Potency: Plasmodium falciparum W2 proliferation inhibition;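 also: parasites grown with compound for 72 h before lysis and staining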
[12] = qHTS for differential inhibitors of proliferation of Plasmodium falciparum line HB3 (AID 1886); conditions: Potency: Plasmodium falciparum HB3 proliferation inhibition;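 also: parasites grown with compound for 72 h before SYBR Green readout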
[13] = qHTS Assay for Modulators of Human Peripheral Myelin Protein 22 (PMP22) Expression/Activity (AID 1967; active = well fitted curve in the direction sought with a large enough effect in the signal ratio; the % refers to the signal ratio)
Method in brief: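 Mouse MSC80 Schwann cells carrying Pmp22 promoter–green click beetle luciferase plus EF-alpha–red luciferase control, dosed 24 h at 37 °C. Dual-filter luminescence, overlap-corrected; %Activity from green/red ratio normalised to untreated cells, concentration-response curves fitted.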

[14] = biological target: RecQ-like DNA helicase BLM (Homo sapiens) (UniProt P54132); assay: qHTS Validation Assay for Inhibitors of Bloom's syndrome helicase (BLM) (AID 2364)
RecQ-like DNA helicase BLM (Homo sapiens), sequence (P54132 whole entry, looked up): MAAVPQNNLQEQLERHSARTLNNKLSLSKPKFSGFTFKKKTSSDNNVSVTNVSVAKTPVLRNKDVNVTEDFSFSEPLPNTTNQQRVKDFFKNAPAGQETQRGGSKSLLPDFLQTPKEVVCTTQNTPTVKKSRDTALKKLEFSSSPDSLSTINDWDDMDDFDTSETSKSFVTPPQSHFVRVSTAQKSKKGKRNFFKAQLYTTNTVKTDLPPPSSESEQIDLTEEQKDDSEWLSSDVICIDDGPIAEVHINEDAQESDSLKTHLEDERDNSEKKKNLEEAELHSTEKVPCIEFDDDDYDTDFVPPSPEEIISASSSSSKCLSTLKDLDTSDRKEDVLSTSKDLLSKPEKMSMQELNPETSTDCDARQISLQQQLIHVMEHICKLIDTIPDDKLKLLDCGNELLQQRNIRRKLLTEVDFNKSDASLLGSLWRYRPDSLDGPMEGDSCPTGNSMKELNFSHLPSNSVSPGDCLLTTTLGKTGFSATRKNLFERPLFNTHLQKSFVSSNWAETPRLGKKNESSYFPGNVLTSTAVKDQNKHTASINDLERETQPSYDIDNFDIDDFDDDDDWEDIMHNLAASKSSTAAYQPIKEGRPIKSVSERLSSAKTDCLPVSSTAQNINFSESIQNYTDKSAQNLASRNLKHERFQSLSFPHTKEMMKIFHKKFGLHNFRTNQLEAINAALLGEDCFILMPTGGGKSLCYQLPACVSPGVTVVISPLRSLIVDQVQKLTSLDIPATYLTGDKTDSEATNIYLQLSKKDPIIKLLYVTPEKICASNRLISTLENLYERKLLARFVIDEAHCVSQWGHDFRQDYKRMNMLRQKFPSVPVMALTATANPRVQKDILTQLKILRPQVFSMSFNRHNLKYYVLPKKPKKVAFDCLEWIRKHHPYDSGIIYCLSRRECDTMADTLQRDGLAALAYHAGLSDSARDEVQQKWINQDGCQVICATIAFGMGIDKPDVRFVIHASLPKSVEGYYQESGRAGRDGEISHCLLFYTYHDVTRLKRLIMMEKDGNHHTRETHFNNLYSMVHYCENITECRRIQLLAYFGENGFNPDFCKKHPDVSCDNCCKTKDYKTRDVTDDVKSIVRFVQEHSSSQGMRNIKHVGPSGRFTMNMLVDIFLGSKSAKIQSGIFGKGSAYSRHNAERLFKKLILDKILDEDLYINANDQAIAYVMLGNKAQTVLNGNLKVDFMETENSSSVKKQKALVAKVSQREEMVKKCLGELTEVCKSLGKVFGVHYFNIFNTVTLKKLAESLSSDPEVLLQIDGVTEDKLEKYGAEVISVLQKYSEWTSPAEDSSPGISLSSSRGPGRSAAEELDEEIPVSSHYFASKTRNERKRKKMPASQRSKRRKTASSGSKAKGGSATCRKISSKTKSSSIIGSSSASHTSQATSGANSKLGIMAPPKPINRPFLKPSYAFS
Method in brief: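 BLM 50 nM in 25 mM Tris-HCl pH 8.0, 5 mM NaCl, 2 mM MgCl2, 1 mM DTT, 0.01% Tween-20, 2.5 ug/ml poly(dI-dC); 15 min cpd preinc, RT. Start: 200 nM forked DNA + 2 mM ATP (final). TAMRA read, 2 reads 2 h apart.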

[15] = biological target: Phospholipid hydroperoxide glutathione peroxidase GPX4 (Homo sapiens) (UniProt P36969); assay: Primary qHTS Assay for Inhibitors of Recombinant Selenoprotein Glutathione Peroxidase 4 (GPX4) (AID 1845192); conditions: outcome: dose series up to 50 µM unless noted; also: nearly all actives have a fitted effect of over 65% in size
Phospholipid hydroperoxide glutathione peroxidase GPX4 (Homo sapiens), sequence (P36969 whole entry, looked up): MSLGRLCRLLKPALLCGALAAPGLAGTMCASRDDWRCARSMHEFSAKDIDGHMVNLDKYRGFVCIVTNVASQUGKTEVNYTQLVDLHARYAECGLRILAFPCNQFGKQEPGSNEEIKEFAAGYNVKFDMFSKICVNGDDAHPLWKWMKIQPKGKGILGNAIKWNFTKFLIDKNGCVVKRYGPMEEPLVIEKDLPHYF
Method in brief: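 qHTS, GR-coupled: GPX4 200 nM + cpd 30 min RT → GSH 1 mM, NADPH 0.5 mM, GR 100 nM → CHP 0.5 mM start; fluor 340/450 at t0 and t15 min; no-enzyme wells as control.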

[16] = biological target: Cytochrome P450 3A4 (Homo sapiens) (UniProt P08684); assay: qHTS Assay for Activators of Cytochrome P450 3A4 (AID 885); also: nearly all actives have a fitted effect of over 65% in size
Cytochrome P450 3A4 (Homo sapiens), sequence (P08684 whole entry, looked up): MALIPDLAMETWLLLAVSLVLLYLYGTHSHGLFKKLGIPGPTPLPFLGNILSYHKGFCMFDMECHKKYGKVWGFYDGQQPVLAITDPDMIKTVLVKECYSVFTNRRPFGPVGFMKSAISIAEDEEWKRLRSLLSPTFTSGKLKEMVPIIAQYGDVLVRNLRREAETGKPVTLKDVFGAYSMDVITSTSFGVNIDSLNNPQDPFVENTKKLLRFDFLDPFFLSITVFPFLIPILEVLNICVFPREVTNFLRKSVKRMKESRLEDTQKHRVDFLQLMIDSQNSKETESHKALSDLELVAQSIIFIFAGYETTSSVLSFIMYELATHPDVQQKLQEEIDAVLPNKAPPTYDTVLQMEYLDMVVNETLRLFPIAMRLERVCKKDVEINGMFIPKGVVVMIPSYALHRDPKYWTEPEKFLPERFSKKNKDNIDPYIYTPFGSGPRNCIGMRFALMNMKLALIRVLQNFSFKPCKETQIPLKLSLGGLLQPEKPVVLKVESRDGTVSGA
Method in brief: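 CYP3A4 activity: Luciferin-PPXE O-dealkylation, 25uM substrate, 200mM KPO4, RT throughout. Read-out is luciferase luminescence; higher values reflect activation.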

[17] = qHTS for differential inhibitors of proliferation of Plasmodium falciparum line 7G8 (AID 1815);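 also: parasite growth measured after three days of incubation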

SMILES: O=c1c(-c2ccc(O)cc2)coc2c([C@@H]3O[C@H](CO)[C@@H](O)[C@H](O)[C@H]3O)c(O)ccc12
- Potency [1]: inactive

SMILES: Cc1cccc(CNc2ncnc3ccc(-c4ccccc4CN(C)C)cc23)c1
- Potency [2]: > 11.4 µM
- activity change, negative = inhibition [3]: -7.85%
- activity, negative = inhibition [4]: -2.09%
- Potency [5]: > 46 µM
- Potency [6]: > 46 µM
- outcome [7]: inactive

SMILES: C[C@]12CCC(=O)C=C1CC[C@@H]1C2[C@@H](O)C[C@@]2(C)[C@H]1CC[C@]2(O)C(=O)CO (some centres undefined)
- outcome [8]: inactive
- Potency [9]: inactive
- Potency [10]: inactive
- Potency [11]: inactive
- Potency [12]: inactive
- outcome [13]: inactive
- Potency [14]: inactive

SMILES: N[C@@H]1CN(c2c(F)cc3c(=O)c(C(=O)O)cn([C@@H]4C[C@@H]4F)c3c2Cl)CC12CC2
- Potency [1]: inactive

SMILES: O=C(Nc1ccc(OC(F)(F)Cl)cc1)c1cnc(N2CC[C@@H](O)C2)c(-c2ccn[nH]2)c1
- Potency [1]: 14.8 µM (active)
- Potency [15]: inactive

SMILES: COc1ccc(S(=O)(=O)N[C@@H](CNc2nc(C)nc(N3CCC(c4ccc5c(n4)NCCC5)CC3)c2C)C(=O)O)cc1
- Potency [1]: inactive
- Potency [15]: inactive

SMILES: CN(C)C/C=C/C(=O)Nc1cc2c(Nc3ccc(F)c(Cl)c3)ncnc2cc1O[C@H]1CCOC1
- Potency [1]: 1.86 µM (active)
- Potency [15]: inactive

SMILES: CCOC(=N)c1nc2ccc3ncnc(Nc4cc(F)c(F)cc4Cl)c3c2s1
- Potency [15]: inactive

SMILES: N#Cc1ccc(N(Cc2ccc(Br)cc2)n2cnnc2)cc1
- Potency [1]: inactive
- Potency [15]: inactive

SMILES: Nc1nc(Nc2ccccc2)nc2c1ncn2[C@@H]1O[C@H](CO)[C@H](O)[C@H]1O
- outcome [8]: inactive
- outcome [13]: inactive

SMILES: C[C@H]1CNCCCN1S(=O)(=O)c1cccc2cncc(F)c12
- Potency [1]: inactive
- Potency [15]: inactive

SMILES: C[C@H](CCC(=O)O)[C@H]1CC[C@H]2[C@@H]3[C@@H](O)C[C@@H]4C[C@H](O)CC[C@]4(C)[C@H]3CC[C@]12C
- Potency [1]: inactive
- Potency [15]: inactive

SMILES: Cc1cccc(CNc2cc(-c3ccccc3CN(C)C)ncn2)c1
- Potency [2]: > 11.4 µM
- activity change, negative = inhibition [3]: 9.15%
- activity, negative = inhibition [4]: 11.7%
- Potency [5]: > 46 µM
- Potency [6]: > 46 µM
- outcome [7]: inactive
- Potency [16]: inactive

SMILES: OC[C@H]1O[C@@H](n2cnc3c(NCCc4ccccc4)ncnc32)[C@H](O)[C@H]1O
- outcome [8]: inactive
- Potency [17]: inactive
- Potency [9]: inactive
- Potency [10]: inactive
- Potency [12]: inactive
- outcome [13]: inactive
- Potency [14]: inactive
